Mtb betalactam = beta-lactam sensitization of Mtb H37Rv. M. tuberculosis H37Rv growth with meropenem, percent inhibition. inhibition, % at 25 µM. hit rate 0.27% among 330,000; call rule not given here;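 also: growth measured after seven days incubation then overnight dye step; 0% = bacteria only wells and 100% = bacteria with antibiotic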
Mtb UGM inh = Mtb UDP-galactopyranose mutase inhibition | inhibition, % at 10 µM | purified UGM, fluorescence polarization probe displacement | hit rate 0.06% among 320,000 | AID 504406; in the data active = inhibition above about 10%, passing the limit was not always enough
Mtb FBA inh = inhibitors of M. tuberculosis fructose-bisphosphate aldolase; P9WQA3; purified M. tuberculosis FBA, fluorescence read-out; inhibition, % at 1 µM; hit rate 2.3% among 360,000;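 also: 0% = vehicle and 100% = reference inhibitor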
Target sequence (P9WQA3 whole entry, looked up): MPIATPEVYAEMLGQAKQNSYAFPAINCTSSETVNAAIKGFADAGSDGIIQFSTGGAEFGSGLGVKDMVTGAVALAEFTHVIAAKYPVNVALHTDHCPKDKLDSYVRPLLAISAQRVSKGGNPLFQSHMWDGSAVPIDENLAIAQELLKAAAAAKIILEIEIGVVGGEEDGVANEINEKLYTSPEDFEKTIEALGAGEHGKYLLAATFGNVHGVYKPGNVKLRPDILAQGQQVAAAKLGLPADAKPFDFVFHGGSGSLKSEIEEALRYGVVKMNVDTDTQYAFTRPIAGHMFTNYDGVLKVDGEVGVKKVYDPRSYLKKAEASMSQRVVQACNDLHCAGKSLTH
Rv3671c protease = inhibitors of M. tuberculosis serine protease Rv3671c | P9WHR9 | inhibition, % at 5.96 µM | hit rate 0.048% among 320,000 | AID 2606; in the data active = inhibition above about 38%;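 also: extracellular domain of Rv3671c used as enzyme; 0% = enzyme with DMSO and 100% = no enzyme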
GDH-TPI counter-1 = GDH-TPI coupled enzyme inhibition counter-screen | GDH-TPI coupled enzyme counterscreen, NADH absorbance | hit rate 1.2% among 360,000 | inhibition, % at 4.8 µM | AID 588335; in the data active = inhibition above about 30%;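 also: 0% = DMSO wells and 100% = wells lacking the enzyme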
RecA splice inh = inhibitors of M. tuberculosis RecA intein splicing; cell-free RecA intein splicing, fluorescence; inhibition, % (no concentration beside the values); hit rate 0.75% among 290,000; AID 2221; in the data active = inhibition above about 30%;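 also: 0% = vehicle wells and 100% = reference inhibitor control wells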
Mtb FBA inh conf = confirmation of M. tuberculosis fructose-bisphosphate aldolase inhibitors; shares compounds with Mtb FBA inh; purified M. tuberculosis FBA, fluorescence read-out; inhibition, % at 1 µM; hit rate 78% among 5,600; AID 651616;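 also: 0% = vehicle wells and 100% = reference inhibitor wells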
GDH-TPI counter-2 = inhibits GDH-TPI coupling enzymes, flagging Mtb FBA hits; GDH-TPI coupled enzyme counterscreen, fluorescence; inhibition, % at 1 µM; hit rate 81% among 5,600; shares compounds with Mtb FBA inh; AID 652141; in the data active = inhibition above about 10%
GDH-TPI DR = GDH-TPI dose response counter-screen for Mtb FBA | IC50, µM | hit rate 79% among 170 | GDH-TPI coupled enzyme assay, fluorescence, artifact counterscreen | shares compounds with Mtb FBA inh; call rule not given here
An asterisk follows results filed as active; . = not tested or not shown; + = active, no number. The list is not random: actives were taken first. Their share in the collection is about 4%. Rule as the data show it, unless noted: active = inhibition above about 27%; inactive = the rest.

SMILES	Mtb betalactam	Mtb UGM inh	Mtb FBA inh	Rv3671c protease	GDH-TPI counter-1	RecA splice inh	Mtb FBA inh conf	GDH-TPI counter-2	others
Cc1cc(OC(C)C(=O)NCc2ccccn2)c2c(C)c(C)c(=O)oc2c1 (centres undefined)	2	-2	44*	-5	10	-1	+	173*
O=C(Cc1cccc(NC(=O)C2CCCN(C(=O)C3CCCCC3)C2)c1)Nc1cccc(C(=O)N2CCCC2)c1 (centres undefined)	2	1	0	-6	9	.	.	.
N#CCCn1cc(C(=O)CN2C(=O)C(=O)N(C3CCCC3)C2=O)c2ccccc21	.	.	-1	.	-2	.	.	.
O=C(CC1CC2CCC1C2)N1CCN(S(=O)(=O)c2ccc(F)cc2)CC1 (centres undefined)	.	.	-2	.	6	.	.	.
c1ccc2c(c1)oc1c(-c3cccc4nccn34)cccc12	.	.	90*	.	19	.	50*	44*
CCCc1cc(=O)oc2cc(OCc3nn[nH]n3)ccc12	-2	1	34*	-2	15	-2	57*	36*
CC(=O)N1CCN(c2ncnc3ccccc23)CC1	-5	-1	-3	5	29	-2	.	.
CCOC(=O)C1CCN(c2nc3cc(OC)ccc3cc2C#N)CC1	98	0	24	-5	4	-3	.	.
CCCCn1c(N)c(N(CC(C)C)C(=O)C2CC(=O)N(Cc3ccco3)C2)c(=O)[nH]c1=O (centres undefined)	-6	1	5	4	5	-1	.	.
Cc1cn(CC(C)C)c(=O)n(-c2ccccc2)c1=O	.	.	-3	.	-5	.	.	.
COc1ccc2nc(C)cc(N3CCN(S(=O)(=O)c4ccccc4F)CC3)c2c1	2	-2	0	3	4	.	.	.
CCC(=O)N(CCc1ccccc1)Cc1cc2cc3c(cc2[nH]c1=O)OCO3	-11	-2	40*	-5	14	-1	36*	26*
COc1cccc(Nc2cc(N3CCOCC3)c3nonc3c2[N+](=O)[O-])c1	-11	-1	8	-1	2	3	.	.
Cc1ccsc1C1C(C#N)=C(N)Oc2n[nH]c(C)c21 (centres undefined)	-3	-2	-4	0	11	15	.	.
CCCn1c(-c2cccs2)nc2ccccc21	31	0	74*	3	20	0	+	174*
CCCN(CC(=O)Nc1ccccc1C)C(=O)/C=C/c1ccc(OC)c(OC)c1	.	.	6	.	22	.	.	.
Cc1ccc(CNC(=O)CN(Cc2cccs2)C(=O)C2(C)CC(=O)N=C3C=CC=CN32)cc1 (centres undefined)	0	0	80*	-9	14	0	51*	39*
O=c1[nH]c2cc3c(cc2cc1CN(CCCO)Cc1nnnn1Cc1ccc(F)cc1)OCO3	8	-1	36*	0	24	-13	35*	30*
O=c1c2c(nc3cc(-c4cccc(F)c4)[nH]n13)CCC2	1	-1	37*	4	3	0	-4	-3
COc1ccc(CCC(=O)Nc2ncc(C)s2)cc1	-4	0	-2	0	7	-1	.	.
Cc1cccc(NC(=S)NC(NC(=O)c2ccco2)C(Cl)(Cl)Cl)c1 (centres undefined)	-9	-2	74*	-3	17	5	89*	95*
COc1cc2[nH]c(C(=O)Nc3ccc4c(c3)OCCO4)cc2c(OC)c1OC	-4	0	1	-4	22	5	.	.
COc1ccc(OC)c(/C=N/NC(=O)CCc2n[nH]c(=O)[nH]c2=O)c1	1	1	60*	-9	13	1	119*	87*
Cc1cccc2c(N)c3c(nc12)CCCC3 (tested in a mixture with another compound)	.	.	6	.	3	.	.	.
COCCNC(=O)c1cn(CCOC)c(=O)c2c1c1ccccc1n2C	-9	0	27*	-3	14	0	134*	104*
SMILES	Mtb betalactam	Mtb UGM inh	Mtb FBA inh	Rv3671c protease	GDH-TPI counter-1	RecA splice inh	Mtb FBA inh conf	GDH-TPI counter-2	others
N#Cc1ccc(/C=C\c2nccc3c2[nH]c2ccccc23)cc1	22	1	54*	-40	8	-24	54*	45*
CC(=O)O[C@H]1[C@H](C)OC=C[C@@H]1OC(C)=O	-3	-1	4	4	4	1	.	.
COC(=O)c1cnc(Nc2nc(CN)cs2)nc1C(F)(F)F	.	.	1	.	10	.	.	.
COc1ccc(OCC(O)CN2CCOCC2)cc1 (centres undefined)	-5	-1	-3	6	-2	-3	.	.
Cc1cc(OCC(=O)NCc2ccncc2)c2c3c(c(=O)oc2c1)CCCC3	14	-1	85*	0	4	-1	122*	94*
c1ccc2c(c1)OCCc1c-2[nH]c2ccccc12	6	-1	47*	3	-4	6	75*	55*
COc1ccc(C2C3=C(CC(C)(C)CC3=O)Nc3nc(C)nn32)cc1OC (centres undefined)	8	-2	36*	7	12	-1	+	+
COCCCN1CN(S(=O)(=O)c2ccc(C)cc2C)c2nc3ccccc3nc21	19	0	28*	0	32*	0	71*	69*
Cc1nc2nc(Cc3ccccc3)[nH]n2c(=O)c1Cl	12	3	29*	-1	-7	8	49*	50*
Cc1cc(/C=C2\SC(=O)NC2=O)c(C)n1-c1ccc(N2CCOCC2)cc1	-10	-4	2	7	17	-5	.	.
CNc1cccc(-c2ccc(N3CCN(C)CC3)nc2)n1	.	.	54*	.	11	.	17	0	GDH-TPI DR=3.5*
COc1ccc(OC)c(/C=N/NC(=O)c2[nH]ncc2Br)c1	3	8	39*	-11	21	.	+	+
COc1ccc(OCC(=O)C2CC2)c(C#N)c1	-1	5	3	2	12	-1	.	.
CCN(C(=O)C1CC1)C1CCS(=O)(=O)C1 (centres undefined)	-4	1	35*	2	-6	1	121*	106*
O=C(Nc1nccs1)c1cccnc1Cl	3	1	3	14	13	0	.	.
CC(=O)Nc1cccc(-c2ccnc3c2CC(C)(C(=O)NCCC(F)(F)F)O3)c1 (centres undefined)	.	.	0	.	6	.	.	.
COC(=O)c1ccc2nc(Nc3nc4ccc(F)cc4s3)sc2c1	62	1	38*	-38	8	-11	131*	122*
CCOC(=O)c1c(CSC(=N)N)n(C)c2cc(Br)c(OC(C)=O)cc12	2	0	0	-3	2	25	.	.
CCOC(=O)c1c(-c2ccccc2)oc2ccc(OCC(O)CNCCN(C)C)cc12 (centres undefined)	92	-1	42*	-2	7	-4	1	-1
CNS(=O)(=O)c1cc(S(=O)(=O)NC)c2cccc3c2c1NC3=O	5	-2	31*	2	23	-17	92*	77*
